Results filed as inconclusive are left out. Activity calls are given as the source filed them. How the source made its calls: active means hit-call score of the fitted dose curve at least 0.9, where 1 is the maximum; inconclusive means response in the unintended direction; inactive means score below 0.9.
Assay: Tanguay_ZF_120hpf_TR_legacy: (Legacy) Oregon State University Tanguay Lab 120 Hour Post-fertilization zebrafish Assay for Touch Response (AID 2283667)
Procedure: Tanguay_ZF_120hpf_legacy is a whole embryo, multiplexed endpoint assay using zebrafish larvae exposed for 120 hours post fertilization on a 96-well plate.Tanguay_ZF_120hpf_TR_legacy is one of one assay component(s) measured or calculated from the Tanguay_ZF_120hpf_legacy assay. It is designed to make measurements of zebrafish development as detected with brightfield microscopy of developing zebrafish embryos.Data from the assay component Tanguay_ZF_120hpf_TR_legacy was analyzed into 1 assay endpoints. This assay endpoint, Tanguay_ZF_120hpf_TR_legacy, was analyzed in the positive analysis fitting direction relative to DMSO as the negative control and baseline of activity. Using a type of morphology reporter, gain-of-signal activity can be used to understand changes in developmentals as they relate to the whole embryo. To generalize the intended target to other relatable targets, this assay endpoint is annotated to the zebrafish development intended target family, where the subfamily is embryonic functional response.
Zebrafish husbandry: Tropical 5D wild-type adult zebrafish were housed in at an approximate density of 1000 per 100 gallon tank at the Sinnhuber Aquatic Research Laboratory, Oregon State University, Corvallis, OR. Each tank was kept at standard laboratory conditions of 28C on a 14-h light/10-h dark photoperiod in fish water consisting of reverse osmosis water supplemented with a commercially available salt (Instant Ocean). Spawning funnels were placed into the tanks the night prior, and embryos were collected and staged. […] Ten microliters of each row of dilution plate 2 was added to 2 exposure plates. The final DMSO concentration used was 0.64% (vol/vol). Thirty-two embryos were also exposed to 5uM trimethyltin chloride (positive control). Plates were sealed to prevent evaporation and foil covered to reduce light exposure and kept in a 28C incubator. Embryos were statically exposed until 120 hpf. At 24 hpf, embryos were assessed for photomotor response using a custom photomotor response analysis tool (PRAT) and for developmental toxicity endpoints (MO24: mortality at 24 hpf, DP: developmental progression, SM: spontaneous movement, and NC: notochord distortion). At 120 hpf, locomotor activity was measured using Viewpoint Zebralab and assessed for 18 endpoints. Zebrafish acquisition and analysis program (ZAAP), a custom program designed to inventory, acquire, and manage zebrafish data, was used to collect developmental endpoints as either present or absent (i.e., binary responses were recorded). If mortality occurred for an embryo (at either 24 or 120 hpf), the non-mortality endpoints were not measured.

| Compound | outcome | AC50 |
| --- | --- | --- |
| O=C(OCCOCCOC(=O)c1ccccc1)c1ccccc1 | inactive |  |
| NC(=O)N(O)[C@@H]1C=C[C@H](Oc2cccc(Oc3ccc(F)cc3)c2)C1 | inactive |  |
| COCC(C)OCC(C)O (stereo not given) | inactive |  |
| CCN(CC)CCNc1ccc(CNC=O)c2sc3ccc(OC)cc3c(=O)c12 | inactive |  |
| CC(=O)NC1(c2cccc(F)c2)CCN(CC[C@@]2(c3ccc(Cl)c(Cl)c3)CN(c3ccccc3)C(=O)CO2)CC1 | inactive |  |
| CN1CCC[C@H]1c1cccnc1 | inactive |  |
| C=C(C)C(=O)OCCC(F)(F)C(F)(F)C(F)(F)C(F)(F)C(F)(F)C(F)(F)F | inactive |  |
| CC(C)CCCCCCOC(=O)CCCCC(=O)OCCCCCCC(C)C | inactive |  |
| CCCCCCCCOC(=O)CCCCCCCCC(=O)OCCCCCCCC | inactive |  |
| CCCCCCCCC(=O)O | inactive |  |
| CC1=C(/C=C/C(C)=C/C=C/C(C)=C/C(=O)O)C(C)(C)CCC1 |  | 0.0914 µM (active) |
| C[C@@H]1C[C@H]2[C@@H]3CCC4=CC(=O)C=C[C@]4(C)[C@@]3(F)[C@@H](O)C[C@]2(C)[C@@]1(O)C(=O)COP(=O)(O)O | inactive |  |
| CN(C)C=O | inactive |  |
| Cc1cc(CCN2CCN(c3nsc4ccccc34)CC2)cc2c1NC(=O)CC2(C)C |  | 6.3 µM (active) |
| O=C(O)Cc1cc(I)c(Oc2cc(I)c(O)c(I)c2)c(I)c1 | inactive |  |
| c1ccc2c(c1)Cc1ccccc1-2 | inactive |  |
| O=c1c(-c2ccc(O)cc2)coc2cc(O)ccc12 | inactive |  |
| CCCCC(CC)COC(=O)CCCCC(=O)OCc1ccccc1 (stereo not given) | inactive |  |
| Nc1cccc2c(N)cccc12 | inactive |  |
| CC(C)(C)c1cc(C(C)(C)C)c(O)c(C(C)(C)C)c1 | inactive |  |

| Compound | outcome | AC50 |
| --- | --- | --- |
| CC[C@H](c1ccc(O)cc1)[C@@H](CC)c1ccc(O)cc1 | inactive |  |
| CCCCCCCCCCCCc1ccccc1S(=O)(=O)O | inactive |  |
| CCCCCCC(=O)O | inactive |  |
| OCCC(F)(F)C(F)(F)C(F)(F)C(F)(F)C(F)(F)C(F)(F)F | inactive |  |
| COc1ccc([N+](=O)[O-])cc1N | inactive |  |
| CC[C@H](C)[C@@H](C(=O)O)n1sc2ccccc2c1=O | inactive |  |
| CC(C)(C)CC(C)(C)c1ccc(O)c(-n2nc3ccccc3n2)c1 | inactive |  |
| CC(C)(C)c1ccc(O)c(C(C)(C)C)c1 | inactive |  |
| CCC(C)(C)C1CCC(O)CC1 (stereo not given) | inactive |  |
| CCOC(=O)CC(O)(CC(=O)OCC)C(=O)OCC | inactive |  |
| O=[N+]([O-])c1ccc(O)cc1 | inactive |  |
| OCCC(F)(F)C(F)(F)C(F)(F)C(F)(F)C(F)(F)C(F)(F)C(F)(F)C(F)(F)F | inactive |  |
| CCCCCCCCCCCCN1CCCC1=O | inactive |  |
| O=C(O)c1ccccc1C(c1ccc(O)cc1)c1ccc(O)cc1 | inactive |  |
| c1ccc2c(c1)ccc1ccccc12 | inactive |  |
| Cc1cc(C)c(O)c(C)c1 | inactive |  |
| Oc1cc2ccccc2c2ccccc12 |  | 38.8 µM (active) |
| CC(O)CO (stereo not given) | inactive |  |
| CCCCCCCC(=O)O | inactive |  |
| COCC(C)O (stereo not given) | inactive |  |

From PubChem BioAssay (EPA / NIEHS)
